# CYP2C9 inhib: inhibitors of human CYP2C9 | 20% of 96,000 active | CYP2C9 Supersomes, luciferin-H conversion, luminescence | P11712 | inhibition, % at 5 µM;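 active means blocking of liver enzyme CYP2C9 beyond about 50% at 5 µM, limit read from the data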
# CYP2C9 act: CYP2C9 (human) activation; 1.4% of 96,000 active; activation factor at 5 µM; AID 1024; recombinant CYP2C9, luciferin-H conversion, luminescence; active compounds read high; factor 1 = untreated enzyme, 0 = blocked;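 active means activation factor of 2 or more for CYP2C9 at a 5 µM dose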;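 further: 0 = sulfaphenazole-blocked wells and 1 = vehicle-only wells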
# Measles CPE: protection of cells from measles virus | Measles virus-infected cells, CPE protection, absorbance | protection (pct of control), % at 4 µM | 1.5% of 140,000 active; in the data active means protection mostly above about 24%, no sharp cut-off; inactive means mostly below about 26%
# CYP2C19 inh: inhibitors of human CYP2C19; CYP2C19 Supersomes, luciferin-H EGE luminescence, 30 min; inhibition, % at 5 µM; 21% of 96,000 active; AID 778;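 active means CYP2C19 inhibition above a set limit at 5 µM in the primary screen, cut at about 50% in these data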;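 further: plate controls were negative control wells for no effect and 2.5 mM tranylcypromine positive control for full effect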
# Target sequence (P33261 whole entry, looked up): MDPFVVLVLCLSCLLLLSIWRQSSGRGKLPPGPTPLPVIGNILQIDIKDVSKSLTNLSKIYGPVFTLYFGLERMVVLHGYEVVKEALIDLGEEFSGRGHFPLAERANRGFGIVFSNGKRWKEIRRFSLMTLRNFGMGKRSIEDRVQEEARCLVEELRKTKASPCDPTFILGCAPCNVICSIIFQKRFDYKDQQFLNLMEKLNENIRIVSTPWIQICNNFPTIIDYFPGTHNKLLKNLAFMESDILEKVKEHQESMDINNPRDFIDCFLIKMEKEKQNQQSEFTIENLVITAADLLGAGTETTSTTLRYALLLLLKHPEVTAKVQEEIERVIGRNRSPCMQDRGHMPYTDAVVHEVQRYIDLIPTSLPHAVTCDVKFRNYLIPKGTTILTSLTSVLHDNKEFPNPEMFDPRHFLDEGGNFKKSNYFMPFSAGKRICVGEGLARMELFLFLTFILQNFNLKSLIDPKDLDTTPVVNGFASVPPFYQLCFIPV
# CYP2C19 activ: cytochrome P450 2C19 (human) activation; recombinant CYP2C19, luciferin-H EGE luminescence; active compounds read high; 0 = fully inhibited enzyme, 1 = untreated enzyme; activation factor at 5 µM; 96,000 tested, under 10 active; AID 1025;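 active means activation factor of at least 2 at 5 µM in the primary screen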;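 further: 0 = wells with 2.5 mM tranylcypromine and 1 = vehicle-only wells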
# An asterisk follows results filed as active; nt = no result given. Rows were chosen to be rich in hits. Some 22% of all compounds tested hit in one or more screens of this group.
SMILES,CYP2C9 inhib,CYP2C9 act,Measles CPE,CYP2C19 inh,CYP2C19 activ
Cn1c(COc2ccc(Br)cc2)nnc1SC1CCc2ccccc2C1=O (configuration not stated),nt,nt,20.9,nt,nt
Cc1ccc(CN2CCN(C(=O)C3CCC3)CC2)cc1,nt,nt,5.3,nt,nt
O=C(CSc1nnc(COc2ccccc2)n1-c1ccccc1)c1cccs1,96.8*,0,17.9,97.5*,0
Cc1nn(C)c(N)c1C(O)(c1nccn1C)C(F)(F)F (configuration not stated),4.2,1,7.3,-2.4,1
COC(=O)c1cc(OC)c(OC)cc1NC(=S)N1CCCCC1,6.8,0.9,30.2,50.1*,0.5
CSc1c(CC(=O)Nc2ccccc2C(F)(F)F)n(Cc2ccccc2)c2ccccc12,nt,nt,6.7,nt,nt
Cc1c(C(=O)N2CCN(Cc3ccccc3)CC2)sc2ncnc(N3CCOCC3)c12,32.3,0.7,3.9,54.7*,0.5
COc1ccc(CCNC(=O)CSc2nnc(NC(C)=O)s2)cc1OC,nt,nt,11.1,nt,nt
Cc1occc1-c1nnc(SCC(=O)Nc2ccccc2N2CCCCC2)n1C,28.1,0.7,12.8,45.3,0.5
CCOC(=O)COc1c(OC)cc(Cl)cc1C1Nc2ccccc2C(=O)N1c1ccccc1 (configuration not stated),98.3*,0,4.6,95.1*,0
CCOC(=O)c1c(CN2CCCCC2)n(C)c2ccc(OC)c(S(=O)(=O)c3ccccc3)c12,9.2,0.9,4.3,2.3,1
Cc1ccc(S(=O)(=O)Nc2ccccc2-c2ccccc2)cc1,48.7,0.5,2.2,57.5*,0.4
CCCOC(=O)c1ccc(NC(=O)CCC(=O)OCC)cc1,59.2*,0.4,21.1,64.0*,0.4
COc1cc(C2C3C(=O)N(c4ccccc4)C(=O)C3ON2c2ccccc2)cc(OC)c1OC (configuration not stated),23.3,0.8,4.4,50.2*,0.5
COc1ccc(CCNC(=O)Cc2ccc(OCc3ccccc3)c(OC)c2[N+](=O)[O-])cc1OCc1ccccc1,90.5*,0.1,4.2,74.4*,0.3
Cc1ccc(C(=O)Nc2ccc3c(c2)OCO3)cc1S(=O)(=O)N1CCCC1,58.2*,0.4,nt,45.5,0.5
CC1(C)C=C(c2ccc(C=O)s2)CC(C)(C)N1C=O,nt,nt,4.7,nt,nt
CCN1CCN(CCNC(=O)c2cn(Cc3ccccc3F)nn2)CC1,nt,nt,41.5*,nt,nt
COc1ccccc1N(C(=O)c1cncc(Br)c1)c1nc(-c2ccc(C)cc2)cs1,nt,nt,11.4,nt,nt
C=CCOc1ccc(/C=C/C(=O)Nc2ccc(C(=O)NC)cc2)cc1,nt,nt,6.4,nt,nt
CCN(CC)S(=O)(=O)c1cccc(-c2nnc(SCCCC(=O)c3ccc(F)cc3)o2)c1,86.9*,0.1,13.8,95.4*,0
COc1ccc(OC)c(S(=O)(=O)N2CCCCCC2)c1,-11.6,1.1,3.4,33.6,0.7
O=C(Oc1cccc2c(O)cccc12)c1ccccc1,73.1*,0.3,3.3,83.8*,0.2
O=C(Nc1ccc2nc(-c3ccccc3)[nH]c2c1)c1ccco1,57.7*,0.4,10.3,60.8*,0.4
OC1CCN(c2c3c(nc4cc(-c5cccc(F)c5)nn24)CCCC3)CC1,42.2,0.6,4.3,28.9,0.7
SMILES,CYP2C9 inhib,CYP2C9 act,Measles CPE,CYP2C19 inh,CYP2C19 activ
Cc1cccc(C)c1NC(=S)N(Cc1ccco1)C1CCN(C(C)C)CC1,nt,nt,4.0,nt,nt
CCOC(=O)c1c(C)nc2c(c1-c1ccc(Cl)cc1)C(=O)CC(C)(C)C2,nt,nt,26.5,nt,nt
COc1ccc(OCCSc2nnc3sc4ccccc4n23)cc1,0.0,1,47.3*,47.0,0.5
COc1cc2cc(CN(CCCO)S(=O)(=O)c3ccccc3)c(=O)[nH]c2cc1OC,8.6,0.9,43.0,-6.1,1.1
COC(=O)CSc1cc(SCC(=O)OC)c(C#N)c(SCC(=O)OC)c1,51.5*,0.5,3.5,37.7,0.6
CCOC(=O)CSC1=C(C#N)C(c2sccc2C)C(C(C)=O)=C(C)N1 (configuration not stated),72.8*,0.3,6.1,65.2*,0.3
O=c1[nH]c2c(s1)C(c1ccco1)C1C3CCC(C3)C1S2 (configuration not stated),37.8,0.6,2.7,82.7*,0.2
COCC(C)NCc1cccc(C)c1 (configuration not stated),-9.7,1.1,8.0,14.9,0.9
COC(=O)CN(c1c(C)cccc1C)S(C)(=O)=O,0.9,1,4.1,56.0*,0.4
COc1cccc(C2=NOC(C(=O)NCc3cccs3)C2)c1 (configuration not stated),68.1*,0.3,6.2,53.9*,0.5
COc1ccc2nc(SCC(=O)Nc3ccc(S(=O)(=O)N4CCCC4)cc3)c(C#N)cc2c1,91.1*,0.1,6.9,21.6,0.8
CC(C)c1nc(SCC(=O)Nc2ccc(N3CCOCC3)cc2)c2ccccc2n1,nt,nt,5.5,nt,nt
CCOc1ccc(C(=O)NCc2ccncc2)cc1OCC,48.6,0.5,11.4,40.2,0.6
C=CCNC(=S)Nc1nc2c(cc1C(=O)OCC)CCCC2,nt,nt,8.5,nt,nt
CCc1nc(N2CCN(C(=O)c3ccco3)CC2)c2c3c(sc2n1)CCCC3,49.1,0.5,27.7,23.7,0.8
CCOc1ccc(-c2cc(C(=O)Nc3ccc4c(c3)OCCO4)c3ccccc3n2)cc1,78.3*,0.2,11.8,48.8,0.5
CCOc1ccc(N2CC(=O)N/C2=N\c2nc(C)cc(C)n2)cc1,-3.6,1,8.2,-6.6,1.1
CCOC(=O)Cn1c(=O)oc2cc(S(=O)(=O)Nc3cc(Cl)ccc3OC)ccc21,60.7*,0.4,11.5,36.5,0.6
CC(C)/C=C1\CCCCC1N(C)C(=O)NC(C)C (configuration not stated),34.6,0.7,4.2,58.5*,0.4
Cc1ccc(NC(=O)/C(=C\c2cccc(Br)c2)NC(=O)c2ccco2)cc1,29.8,0.7,20.2,-4.4,1
CC(C)N(C(=O)C(F)(F)F)C(C(=O)NC1CCCCC1)c1ccncc1 (configuration not stated),nt,nt,2.7,nt,nt
C(=N\N1CCN(Cc2cccc3ccccc23)CC1)/c1ccco1,-26.0,1.3,9.7,50.0*,0.5
CC1(C)CC(=O)C=C(NCCN2CCN(C(=O)Nc3ccc(Cl)cc3)CC2)C1,-8.6,1.1,4.8,6.7,0.9
CCOc1ccc(-c2cc(C(=O)N3CCN(C)CC3)c3ccccc3n2)cc1,22.4,0.8,4.9,-3.8,1
O=C(c1csc2c1CCCC2)N1CCN(c2ccccc2)CC1,-102.5,2*,6.1,14.5,0.9
SMILES,CYP2C9 inhib,CYP2C9 act,Measles CPE,CYP2C19 inh,CYP2C19 activ
C=CCNC(=O)CCCc1ccccc1,4.5,1,3.7,67.2*,0.3
CCCNC(=O)Cn1nc([N+](=O)[O-])c([N+](=O)[O-])c1C,nt,nt,18.6,nt,nt
O=C(c1ccccc1)N1CCCC(c2ccc(Cl)cc2)=N1,44.8,0.6,6.5,56.8*,0.4
CCOc1ccc(-n2cc(C(=O)N3CCCCCC3)c3cc(OC)c(OC)cc3c2=O)cc1,36.8,0.6,4.0,16.1,0.8
C=CCn1c(O)c(C=Nc2ccc(Cc3ccncc3)cc2)c(=O)[nH]c1=S,83.1*,0.2,9.7,88.1*,0.1
CNC(=S)N(Cc1ccc(OC)cc1)C1CC(=O)N(c2ccc(Cl)cc2)C1=O (configuration not stated),30.4,0.7,7.7,62.8*,0.4
CC1(C)SC2[C@H](NC(=O)C(NC(=O)N3CCNC3=O)c3ccccc3)C(=O)N2C1C(=O)O (some centres not stated),nt,nt,64.8,nt,nt
O=C(Nc1ccc(Cl)cc1)N(Cc1cccnc1)Cc1ccco1,89.5*,0.1,20.7,99.7*,0
Cc1cc(C)n(C(=O)c2ccc(S(=O)(=O)NCC3CCCO3)cc2)n1 (configuration not stated),58.5*,0.4,17.2,32.9,0.7
